Screens as filed in PubChem.
Hits are enriched below; roughly 21% of the tested compounds scored in any of these assays.
Shiga inhibitor – A qHTS for Small Molecule Inhibitors of Shiga Toxin; Vero cells, Shiga toxin protein synthesis inhibition reporter; inhibition, % at 38.7 µM; actives 9.2% (n = 290,000); AID 2315, 2010; in the data active means inhibition mostly above about 28%, no sharp cut-off; inactive means mostly below about 43%; further: 0% is about no effect
Pf growth 96h – Primary qHTS for delayed death inhibitors of the malarial parasite plastid, 96 hour incubation; actives 6.9% (n = 320,000); P. falciparum luciferase reporter growth, 96 h; Potency, µM (highest dose often 28.7 µM), inactives show at the highest dose activity change, negative = inhibition, hits mostly inhibitors; further: potency means the concentration at half of the fitted maximal effect; on the % scale 0 is the no-effect control and ±100 the full control effect
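Plates of compound plus infected erythrocytes (2% hematocrit, 0.05% parasitemia final) incubate 96 hours, 37 C, 5% CO2. Detection reagent added; reduced luminescence from the parasites' luciferase reporter flags inhibition.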
Pf growth 48h – Primary qHTS for delayed death inhibitors of the malarial parasite plastid, 48 hour incubation. P. falciparum luciferase growth in erythrocytes, 48 h. Potency, µM (doses to about 28.7 µM), inactives show at the top dose activity change, negative = inhibition, most hits filed as inhibitors. actives 5.9% (n = 310,000); further: potency means the concentration at half of the fitted maximal effect; on the % scale 0 is the no-effect control and ±100 the full control effect
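A one-generation exposure of luciferase-tagged malaria parasites in RPMI 1640/Albumax erythrocyte culture, 37 C and 5% CO2. Inhibition is inferred from decreased luminescence after adding detection reagent.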
NS1 inh – qHTS Assay for Inhibitors of Influenza NS1 Protein Function. Potency, µM (titrated, usually from 46.1 µM), for the others: at the top dose activity, positive = more growth. actives 0.4% (n = 270,000). AID 2326, 2010; calls by dose curve; further: potency means the concentration at half of the fitted maximal effect; actives are rising curves; nearly all actives have a fitted effect of over 50% in size
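In this qHTS, NS1 from influenza A is expressed in budding yeast, where it slows growth. Cells are switched from glucose to 2% galactose medium (pH 6.0, -URA), treated with compound, and growth recovery is read at OD600.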
CHX counter – Cycloheximide Counterscreen for Small Molecule Inhibitors of Shiga Toxin. cell reporter, cycloheximide protein synthesis inhibition counterscreen. AID 2314, 2010. actives 12% (n = 300,000). max response, %; in the data active means max response mostly above about 13%, no sharp cut-off; inactive means mostly below about 14%; further: read at 38.3 µM for the half of the compounds with a filed dose; 0% is about no effect
Sm TGR inh – qHTS Assay for the Inhibitors of Schistosoma Mansoni Peroxiredoxins. purified TGR, DTNB reduction, TNB absorbance 405 nm. Potency, µM (highest dose often 114 µM), for the others: at the highest dose activity change, negative = inhibition, most hits filed as inhibitors. actives 3% (n = 360,000). AID 485364, 2010; further: potency means the concentration at half of the fitted maximal effect; on the % scale 0 is the no-effect control and ±100 the full control effect; nearly all actives have a fitted effect of over 60% in size
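Kinetic colorimetric format: TGR-catalysed, NADPH-driven DTNB reduction monitored via TNB absorbance. Enzyme dispensed at 20 nM; compound exposure 15 min at room temperature before reaction start.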
An asterisk follows results filed as active; ? = inconclusive; / = no result shown; + = active, no number; [ ] = remark or other dose. Unless noted, the call rests on the fitted dose curve; in most records, active means well fitted curve in the direction sought with a large enough effect; inconclusive means small, poorly fitted or top-dose-only effect, or another doubt; inactive means no such curve, though single readings can be large; an effect the other way counts as inactive or inconclusive.

SMILES	Shiga inhibitor	Pf growth 96h	Pf growth 48h	NS1 inh	CHX counter	Sm TGR inh
Cc1cccc(NC(=O)COC(=O)c2cc(C)oc2C)c1	-2	8%	3%	/	25	-1%
C=CCNC(=O)C1CC(=O)N(c2ccc(OCC(=O)N3CCCC3)cc2)C1 (centres undefined)	-2	17%	26%	1%	7	4%
COc1ccc(OCC(=O)NNC(=O)Cn2c(=O)cnc3ccccc32)cc1	/	13%	1%	/	/	-2%
COc1ccc(-n2ncc3c2ncn2nc(-c4ccc(Cl)cc4Cl)nc32)cc1	/	/	/	/	/	0%
Cc1ccc(SCCC(=O)Nc2ccccc2Br)cc1	56*	1%	14%	-6%	16*	15%
O=C(COc1ccccc1Br)c1ccc(O)cc1O	56	20%	31%	-152%	15	6%
CC(=O)N1CCc2cc(S(=O)(=O)CCC(=O)NCCc3ccc(Cl)cc3)ccc21	2	-1%	?	-2%	4	-1%
COc1ccc2[nH]c3c(c2c1)CCn1c-3nc2ccccc2c1=O	97*	?	284%	1%	38*	1%
O=C(c1cccc(C(F)(F)F)c1)C1CCCN(C(=O)CN2CCCC2=O)C1 (centres undefined)	50	14%	28%	-2%	17*	6%
Cc1ccc([C@@H]2[C@@H]3C(=O)N(C)C(=O)[C@@H]3[C@]3(C)C(=O)N(Cc4ccccc4)CC(=O)N23)o1	-1	?	?	15%	-1	45µM*
OC1(C(O)(c2ccc(-c3ccccc3)cc2)c2ccc(-c3ccccc3)cc2)CCCCC1	/	/	/	-8%	/	/
COC(=O)CCCNc1ncccc1[N+](=O)[O-]	36	12%	-15%	/	2	0%
c1cncc(-c2nc(N3CCOCC3)c3c4c(sc3n2)CCC4)c1	2	?	?	/	2	-14%
O=C(COc1ccc2c(c1)C(=O)CC1(CCCCC1)O2)NCc1ccccc1	18	3.7µM*	8.3µM*	-52%	-3	10%
CCOc1ccc(N/C=C/C(=O)c2ccc(OC)cc2)cc1	132*	?	-1%	8%	20*	-11%
Cc1cccc(Nc2cc(=O)[nH]c(=O)[nH]2)c1	-4	12µM*	-7%	13%	-2	-1%
CC(=O)c1ccc(NCCC(=O)c2ccccc2)cc1	23	-5%	48%	2%	11	/
CN1CCC(Oc2ccc(Sc3ccccc3)cc2)CC1	63*	32%	76%	-28%	68*	4%
CCOC(=O)C1(Cc2cccc(OC)c2)CCCN(C(=O)c2cc(C)on2)C1 (centres undefined)	92*	6.6µM*	-15%	-7%	37*	3%
COc1ccc(NC2=NCCC2)cc1	-17	9%	?	?	-1	-1%
Fc1ccccc1C1CCN(Cc2nc(CC3CC3)no2)C1 (centres undefined)	75*	?	42%	-5%	28*	?
CC(C)N(CCCNC(=O)c1ccc(N2CCCC2=O)cc1)Cc1ccccc1	9	1.3µM*	-4%	/	3	2%
Oc1ccc(NCc2ccccc2OCc2ccccc2F)cc1	5	?	10µM*	-50%	-2	20µM*
Cc1ccccc1CC1(CO)CCCN(C(=O)c2ccccc2Cl)C1 (centres undefined)	44	9.3µM*	-3%	-4%	-2	6%[57.1 µM]
COc1cc(C)c(Cc2cnc(N)nc2N)cc1OC	10	2.7µM*	3.8µM*	/	-6	-1%
SMILES	Shiga inhibitor	Pf growth 96h	Pf growth 48h	NS1 inh	CHX counter	Sm TGR inh
CCC(Sc1nc(C)cc(C)n1)C(=O)NC1=NN=C(c2ccc(C)cc2)CS1 (centres undefined)	-24	10µM*	?	11%	-5	1%
Cc1c(C)n(Cc2ccccc2)c2ncnc(Cl)c12	1	19%	10%	-13%	7	7%
CCCCOC(=O)c1ccc(NC(=S)NC(=O)c2c(Cl)cnn2C)cc1	-18	134%	41%	17%	3	14%
COC(=O)c1ccc(CNC(=O)c2nc(Cn3nc(C)c(Br)c3C)no2)cc1	/	/	/	/	/	9%
CC(C(=O)O)n1nc(-c2ccccc2)c2ccccc21 (centres undefined)	-8	-1%	3%	-5%	-1	-11%
O=C1CC(c2ccccc2)Sc2ccccc2N1Cc1ccc(F)cc1 (centres undefined)	/	/	/	/	/	6%
CC(C)(C)N=C1NN=C(c2ccc(Cl)cc2)CS1	91*	-71%	-58%	4%	70*	-17%
C=C(C)C(=O)NNc1ccccc1	3	4%	28%	/	0	1.6µM*
Cc1ccccc1CN(C)CC(=O)Nc1ccccc1Oc1ccccc1	10	?	-2%	-10%	7	-11%
Cn1cncc1C#Cc1ccc2cc(CCO)oc(=O)c2c1	/	?	-6%	/	/	11µM*
O=C1C(Cl)=C(NCCN2CCCCC2)C(=O)c2ccccc21	49*	?	-27%	/	54*	22µM*
Cc1cccn2c(=O)c(C(=O)NCc3ccc(F)cc3)c(O)nc12	/	/	/	/	/	6%
Cc1ccc(OCc2ccc(C(=O)NCc3cccnc3)cc2)cc1C	52*	21%	-1%	-12%	33*	/
COc1cccc(CN2CC(C(=O)N(C)Cc3[nH]c4ccccc4c3C)CCC2=O)c1 (centres undefined)	-1	19%	-21%	1%	-1	-31%
CCC(=O)Nc1ccc2oc(-c3cccc(C)c3)nc2c1	+	19%	40%	-30%	35*	-15%
OCCNc1nc(N2CCCCC2)nc2ccccc12	-8	-2%	?	-1%	-3	0%
COc1cc(OC)c(NC(=O)N2CCOc3ccc(C)cc32)cc1Cl	/	/	/	/	/	2%
Cc1ccc(S(=O)(=O)N2CCCCC2)cc1C(=O)N1CCN(c2ccccn2)CC1	20	-17%	10%	/	-2	-5%
CCCCCOC(=O)c1ccc(NC(=O)c2ccco2)cc1	68*	3%	1.3µM*	-82%	36*	0%
COc1cccc(CN2CC(C(=O)N(C)Cc3ccc(C)cc3)CCC2=O)c1 (centres undefined)	29	5%	?	-11%	43*	-13%
O=C(CCSc1nnc(-c2ccccc2)o1)N1CCOCC1	34	37%	26%	-10%	14	4%
Oc1c(Br)cc(C2N=C(c3ccccc3)NO2)cc1Br (centres undefined)	103*	71%	-4%	-114%	26*	50µM*
CCCC(=O)Nc1nnc(/C=C/c2ccccc2)s1	40*	?	42%	-13%	26*	-6%
CCc1nnc(NC(=O)c2cccc(C(=O)Nc3nnc(CC)s3)n2)s1	-16	9.3µM*	-5%	-102%	-7	-5%
CCOC(=O)N1CCN(Cc2nc3cc(NC(=O)c4ccccc4Cl)ccc3n2C(C)C)CC1	/	/	/	/	/	0%
O=C(OCCOc1cccc(Cl)c1)c1ccc2ncsc2c1	34	39%	33%	-35%	17*	0%
Clc1ccc(N2CCNCC2)nn1	-12	-23%	?	/	-2	-11%
Fc1ccc(-c2nc3ccccn3c2NCc2ccc3c(c2)OCO3)cc1	5	-1%	8.3µM*	/	15	-5%
Cc1ccc(C)c(N2CCN(c3ncccc3[N+](=O)[O-])CC2)c1	-11	?	?	-2%	-3	-1%
